# Measurements published in PubChem BioAssay (NCATS).
# Inconclusive results are not listed. Entries that show only a call come without a potency. The source made the active and inactive calls. Calls follow the shape of the dose curve; as a rule, active = well fitted curve in the direction sought with a large enough effect; inconclusive = small, poorly fitted or top-dose-only effect, or another doubt; inactive = no such curve, though single readings can be large; an effect the other way counts as inactive or inconclusive.
# Experiments:
# [1] = molecular target: Aldehyde dehydrogenase, mitochondrial (Homo sapiens) (UniProt P05091); assay: qHTS for Inhibitors of the Aldehyde Dehydrogenase Family (ALDH2) Primary screen (AID 2061308); settings: ALDH2 enzyme inhibition qHTS, 1536-well; series mostly up to 56 µM; also: nearly all actives have a fitted effect of over 55% in size
# [2] = molecular target: Retinaldehyde dehydrogenase 3 (Homo sapiens) (UniProt P47895); assay: qHTS for Inhibitors of the Aldehyde Dehydrogenase Family (ALDH1A3) Primary screen (AID 2061315); settings: ALDH inhibition qHTS; series mostly up to 56 µM
Compound,Potency [1],Potency [2]
CCc1nnc(NS(=O)(=O)c2ccc(NC(=S)NC(=O)/C=C/c3ccc(F)cc3)cc2)s1,inactive,inactive
COc1ccc(C2Nc3ccccc3C(=O)N2Cc2ccco2)cc1 (centres undefined),inactive,inactive
CCCn1c(C)nc2c(NC(C)CCCN(CC)CC)nc(C)nc21 (centres undefined),inactive,inactive
O=C(OCC#CCSc1nnc(-c2cccc3ccccc23)o1)c1ccccc1,inactive,inactive
Oc1ccc(-c2nn[nH]n2)c2cccnc12,inactive,inactive
O=C(CSc1nnc(-c2cccc(S(=O)(=O)N3CCCC3)c2)n1-c1ccccc1)Nc1ccc(C(=O)O)cc1,inactive,inactive
CC(=O)c1ccc(N2CCN(S(=O)(=O)c3ccc4c(c3)CCCC(=O)N4)CC2)cc1,inactive,inactive
O=[S+]([O-])(Nc1ccc(-c2ccccc2)cc1)c1ccc(NCc2ccc(Cl)cc2O)cc1,inactive,inactive
Cc1nc(N2CCOCC2)c2nc(-c3ccccc3)n(CC(C)(C)CN(C)C)c2n1,inactive,inactive
Cn1c2cc(B(O)O)sc2c2cnn(Cc3c(F)cccc3Cl)c(=O)c21,inactive,inactive
COc1ccc(Cl)cc1C(=O)Nc1nc(-c2ccccc2)cs1,inactive,inactive
CCCn1c(-c2ccc(F)cc2)nc2c(NCC3CCN(C)CC3)nc(C)nc21,inactive,inactive
Cc1ccc(C(C)c2ccc(=O)n(CC(=O)NCCc3ccccc3)n2)cc1 (centres undefined),inactive,inactive
Cc1ccc(OCCn2c(CCNC(=O)c3ccccc3)nc3ccccc32)cc1,inactive,inactive
O=S(=O)(Nc1nccs1)c1ccc(NCc2ccccc2)cc1,inactive,inactive
CC(=O)Nc1sc2c(c1-c1nc3ccccc3s1)CCCN(C(C)C)C2,inactive,inactive
O=C(COc1ccc(F)cc1)NCCc1nc2ccccc2[nH]1,inactive,inactive
CCCCN1C(=O)c2ccccc2NC1c1ccc(OC)c(COc2c(C)cc(NC(C)=O)cc2C)c1 (centres undefined),inactive,inactive
CC(=O)Nc1sc2c(c1C(=O)O)CCNC2,inactive,inactive
O=S(=O)(c1ccc2c(c1)OCCO2)N1CCN(S(=O)(=O)c2cccs2)CC1,inactive,inactive
Cc1ccc(-c2cc(C(=O)Nc3ccncc3)c3ccccc3n2)cc1C,inactive,inactive
COc1ccc(CN(Cc2ccccc2)C(=O)c2ccc(OC)cc2O)cc1,inactive,inactive
